Measurements from paper PMC7862700, “An all-to-all approach to the identification of sequence-specific readers for epigenetic DNA modifications on cytosine”.

Experiments:
Assay in all cases: DAPPL (digital affinity profiling via proximity ligation, sequencing); 10 mM Tris-HCl pH 7.5, 50 mM NaCl, 1 mM DTT, 4% glycerol, room temperature, 30 min; GST-TFs on glutathione beads, 16-mer random dsDNA library, 0.1% formaldehyde crosslink after washing; high values mean tight binding
Conditions in all cases: protein: recombinant; tags: N-terminal GST; dsDNA, one strand shown
[1] = target: T1, FLI1 (Homo sapiens, UniProt Q01543 1-452)
T1 sequence: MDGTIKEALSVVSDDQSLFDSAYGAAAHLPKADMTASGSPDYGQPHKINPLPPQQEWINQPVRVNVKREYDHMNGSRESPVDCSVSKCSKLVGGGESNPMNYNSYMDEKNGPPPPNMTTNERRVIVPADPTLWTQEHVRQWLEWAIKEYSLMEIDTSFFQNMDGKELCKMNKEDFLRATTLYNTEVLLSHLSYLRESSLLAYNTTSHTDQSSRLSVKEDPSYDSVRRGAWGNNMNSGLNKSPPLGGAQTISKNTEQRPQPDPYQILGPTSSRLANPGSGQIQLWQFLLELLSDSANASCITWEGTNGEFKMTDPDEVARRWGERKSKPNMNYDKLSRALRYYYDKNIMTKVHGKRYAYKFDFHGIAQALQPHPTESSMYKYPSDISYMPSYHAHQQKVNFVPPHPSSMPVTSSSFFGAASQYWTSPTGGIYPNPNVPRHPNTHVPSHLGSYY
Summary of the method: (§1)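 GST fusions of human transcription factors were expressed in yeast and captured with glutathione beads. Once given DNA barcodes and pooled alongside a tag-only sample, they were incubated for 30 min at room temperature with 200 nmole of a random double-stranded 16-mer DNA library in Tris/NaCl/DTT/glycerol buffer, then washed, crosslinked (0.1% formaldehyde), proximity-ligated, PCR-amplified and sequenced on an Illumina NextSeq500. The binding signal of each hexamer is its read frequency for a factor divided by its frequency for the tag-only sample.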

[2] = target: T2, ELK1 (Homo sapiens, UniProt P19419 1-428)
T2 sequence: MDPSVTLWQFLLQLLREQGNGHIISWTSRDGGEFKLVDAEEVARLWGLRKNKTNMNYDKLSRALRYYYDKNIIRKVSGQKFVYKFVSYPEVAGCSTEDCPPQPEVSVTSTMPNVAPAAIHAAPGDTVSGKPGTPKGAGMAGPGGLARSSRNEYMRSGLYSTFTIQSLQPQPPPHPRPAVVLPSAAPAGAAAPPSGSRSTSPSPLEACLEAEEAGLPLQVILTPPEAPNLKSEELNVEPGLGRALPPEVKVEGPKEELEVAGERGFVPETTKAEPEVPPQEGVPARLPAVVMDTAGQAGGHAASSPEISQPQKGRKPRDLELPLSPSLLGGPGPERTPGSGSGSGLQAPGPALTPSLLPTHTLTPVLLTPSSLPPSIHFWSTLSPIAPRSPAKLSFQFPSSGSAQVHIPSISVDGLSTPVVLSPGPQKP
Summary of the method: as §1

[3] = target: T3, GABPA (Homo sapiens, UniProt Q06546 1-454)
T3 sequence: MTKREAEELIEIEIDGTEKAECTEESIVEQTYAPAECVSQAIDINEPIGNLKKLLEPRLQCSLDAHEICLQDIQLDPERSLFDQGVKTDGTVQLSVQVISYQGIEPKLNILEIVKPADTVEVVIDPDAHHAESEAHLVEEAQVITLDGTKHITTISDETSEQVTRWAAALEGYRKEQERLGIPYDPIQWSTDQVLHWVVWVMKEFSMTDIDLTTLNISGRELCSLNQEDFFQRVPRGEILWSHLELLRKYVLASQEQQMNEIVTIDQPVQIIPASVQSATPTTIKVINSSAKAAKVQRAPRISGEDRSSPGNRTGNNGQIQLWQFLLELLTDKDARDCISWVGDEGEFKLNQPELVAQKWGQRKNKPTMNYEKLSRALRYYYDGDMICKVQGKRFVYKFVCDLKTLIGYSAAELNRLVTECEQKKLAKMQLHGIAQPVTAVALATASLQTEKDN
Summary of the method: as §1

[4] = target: T4, ERG (Homo sapiens, UniProt P11308 1-479)
T4 sequence: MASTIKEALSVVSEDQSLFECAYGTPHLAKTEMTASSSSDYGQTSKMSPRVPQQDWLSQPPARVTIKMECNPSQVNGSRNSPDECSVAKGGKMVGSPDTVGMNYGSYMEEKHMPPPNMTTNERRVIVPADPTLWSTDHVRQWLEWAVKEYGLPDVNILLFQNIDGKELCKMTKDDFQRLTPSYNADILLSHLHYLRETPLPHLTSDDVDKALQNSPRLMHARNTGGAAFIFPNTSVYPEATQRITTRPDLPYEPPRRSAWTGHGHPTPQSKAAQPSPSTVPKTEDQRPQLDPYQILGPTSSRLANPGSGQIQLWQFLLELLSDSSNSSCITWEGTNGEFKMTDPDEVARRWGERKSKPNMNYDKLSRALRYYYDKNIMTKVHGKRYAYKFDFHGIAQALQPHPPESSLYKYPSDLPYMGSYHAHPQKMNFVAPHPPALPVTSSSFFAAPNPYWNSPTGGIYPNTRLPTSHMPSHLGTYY
Summary of the method: as §1

[5] = target: ELF1 (Homo sapiens, UniProt P32519 1-619)
Summary of the method: as §1

[6] = target: T5, EHF (Homo sapiens, UniProt Q9NZC4 1-300)
T5 sequence: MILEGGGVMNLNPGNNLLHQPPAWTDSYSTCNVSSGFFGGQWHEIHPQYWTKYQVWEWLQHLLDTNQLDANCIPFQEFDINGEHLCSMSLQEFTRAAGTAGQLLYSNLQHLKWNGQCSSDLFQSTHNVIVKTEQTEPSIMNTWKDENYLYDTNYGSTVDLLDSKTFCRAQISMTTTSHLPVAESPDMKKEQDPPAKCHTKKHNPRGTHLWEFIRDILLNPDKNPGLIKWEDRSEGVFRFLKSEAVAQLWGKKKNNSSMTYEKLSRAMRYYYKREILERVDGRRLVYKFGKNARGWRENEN
Summary of the method: as §1

[7] = target: SPI1 (Homo sapiens, UniProt P17947 1-270)
Summary of the method: as §1

[8] = target: SPIB (Homo sapiens, UniProt Q01892 1-262)
Summary of the method: as §1

[9] = target: T6, ELK3 (Homo sapiens, UniProt P41970 1-407)
T6 sequence: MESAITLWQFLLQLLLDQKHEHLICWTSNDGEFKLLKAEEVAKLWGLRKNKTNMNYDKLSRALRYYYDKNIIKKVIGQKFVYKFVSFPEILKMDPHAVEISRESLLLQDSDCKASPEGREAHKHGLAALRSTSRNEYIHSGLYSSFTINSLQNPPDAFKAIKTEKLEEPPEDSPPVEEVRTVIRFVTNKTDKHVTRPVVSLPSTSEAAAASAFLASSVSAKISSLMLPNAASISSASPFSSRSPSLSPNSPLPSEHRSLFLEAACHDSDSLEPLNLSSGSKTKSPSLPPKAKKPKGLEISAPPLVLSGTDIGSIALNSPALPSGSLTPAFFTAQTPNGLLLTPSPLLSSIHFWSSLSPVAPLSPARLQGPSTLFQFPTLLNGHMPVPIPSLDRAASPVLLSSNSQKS
Summary of the method: as §1

Chain of ELF1 (P32519 whole entry): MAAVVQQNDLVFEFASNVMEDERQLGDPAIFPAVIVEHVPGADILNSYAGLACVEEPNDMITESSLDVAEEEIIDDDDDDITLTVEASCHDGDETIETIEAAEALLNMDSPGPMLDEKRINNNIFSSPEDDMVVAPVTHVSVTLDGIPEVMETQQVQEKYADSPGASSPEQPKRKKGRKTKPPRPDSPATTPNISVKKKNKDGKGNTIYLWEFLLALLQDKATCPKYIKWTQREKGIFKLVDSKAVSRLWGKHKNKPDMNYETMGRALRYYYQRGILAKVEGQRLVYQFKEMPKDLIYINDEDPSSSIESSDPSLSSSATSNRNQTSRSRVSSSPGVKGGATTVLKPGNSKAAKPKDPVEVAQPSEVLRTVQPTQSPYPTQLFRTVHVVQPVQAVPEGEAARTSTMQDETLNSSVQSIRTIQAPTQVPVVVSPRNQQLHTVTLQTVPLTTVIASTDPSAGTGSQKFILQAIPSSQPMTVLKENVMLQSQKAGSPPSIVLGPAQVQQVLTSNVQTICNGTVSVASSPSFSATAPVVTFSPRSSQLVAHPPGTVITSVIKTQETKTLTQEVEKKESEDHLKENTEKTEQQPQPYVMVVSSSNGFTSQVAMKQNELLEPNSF
Chain of SPIB (Q01892 whole entry): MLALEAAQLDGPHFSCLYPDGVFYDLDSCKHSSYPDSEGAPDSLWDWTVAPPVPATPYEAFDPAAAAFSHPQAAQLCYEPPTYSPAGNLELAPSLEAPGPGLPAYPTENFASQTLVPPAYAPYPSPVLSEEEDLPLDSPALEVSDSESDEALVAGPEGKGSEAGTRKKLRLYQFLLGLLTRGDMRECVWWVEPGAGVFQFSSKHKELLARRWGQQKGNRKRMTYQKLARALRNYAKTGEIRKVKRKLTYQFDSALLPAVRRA

Sequence	binding signal [1]	binding signal [2]	binding signal [3]	binding signal [4]	binding signal [5]	binding signal [6]	binding signal [7]	binding signal [8]	binding signal [9]
TACCTC	1.25 fold enrichment (6-mer frequency, TF over GST control)	1.29 fold enrichment (6-mer frequency, TF over GST control)	1.33 fold enrichment (6-mer frequency, TF over GST control)	1.19 fold enrichment (6-mer frequency, TF over GST control)	1.25 fold enrichment (6-mer frequency, TF over GST control)	1.2 fold enrichment (6-mer frequency, TF over GST control)	1.27 fold enrichment (6-mer frequency, TF over GST control)	1.21 fold enrichment (6-mer frequency, TF over GST control)	1.27 fold enrichment (6-mer frequency, TF over GST control)
TAAACT	1.13 fold enrichment (6-mer frequency, TF over GST control)	1.24 fold enrichment (6-mer frequency, TF over GST control)	1.19 fold enrichment (6-mer frequency, TF over GST control)	1.14 fold enrichment (6-mer frequency, TF over GST control)	1.13 fold enrichment (6-mer frequency, TF over GST control)	1.15 fold enrichment (6-mer frequency, TF over GST control)	1.15 fold enrichment (6-mer frequency, TF over GST control)	1.23 fold enrichment (6-mer frequency, TF over GST control)	1.27 fold enrichment (6-mer frequency, TF over GST control)
TTCACT	1.22 fold enrichment (6-mer frequency, TF over GST control)	1.32 fold enrichment (6-mer frequency, TF over GST control)	1.33 fold enrichment (6-mer frequency, TF over GST control)	1.36 fold enrichment (6-mer frequency, TF over GST control)	1.43 fold enrichment (6-mer frequency, TF over GST control)	1.32 fold enrichment (6-mer frequency, TF over GST control)	1.33 fold enrichment (6-mer frequency, TF over GST control)	1.24 fold enrichment (6-mer frequency, TF over GST control)	1.37 fold enrichment (6-mer frequency, TF over GST control)
ATTTGG	1.44 fold enrichment (6-mer frequency, TF over GST control)	1.33 fold enrichment (6-mer frequency, TF over GST control)	1.39 fold enrichment (6-mer frequency, TF over GST control)	1.36 fold enrichment (6-mer frequency, TF over GST control)	1.36 fold enrichment (6-mer frequency, TF over GST control)	1.35 fold enrichment (6-mer frequency, TF over GST control)	1.38 fold enrichment (6-mer frequency, TF over GST control)	1.32 fold enrichment (6-mer frequency, TF over GST control)	1.33 fold enrichment (6-mer frequency, TF over GST control)
